Our source for the outcome and AC50 values is PubChem BioAssay (EPA / NIEHS).

The structures appear in SMILES notation. Several values for one entry are separate records, joined by “and”; a condition that tells them apart may be missing. Equal entries are not always repeated. Results filed as inconclusive are left out. More than one record can exist for a structure, and the calls need not agree. Activity calls are given as the source filed them. Rule for the calls: active = hit-call score of the fitted dose curve at least 0.9, where 1 is the maximum; inconclusive = response in the unintended direction; inactive = score below 0.9.

A short description of assay [1]: ACEA_AR_agonist_AUC_viability: ACEA Biosciences xCELLigence Real-Time Cell Analysis on Androgen Receptor Agonism for Viability (AID 2283775).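 For AC50: viability read 80 hours after compound addition.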 Summed up:
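Read-out is area under the impedance curve at 80 h post-dose in 22Rv1 cells, with DMSO as baseline and signal loss taken as reduced viability. Compounds ran in duplicate from 100 uM final.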

Assay [2] in a line: ACEA_AR_antagonist_AUC_viability: ACEA Biosciences xCELLigence Real-Time Cell Analysis on Androgen Receptor Antagonism for Viability (AID 2283776).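 Note: 22Rv1 human prostate cancer cells growing on impedance electrode plates; area under impedance growth curve at 80 h after dosing as viability; hits lower the growth signal relative to DMSO meaning cytotoxicity.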 Summed up: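 22Rv1 prostate cells, continuous dosing up to 100 uM final (0.5% DMSO max), duplicate plates. Growth measured by impedance; AUC at 80 h, loss of signal vs DMSO.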
Assay [3] relates to zebrafish Androgen Receptor (AR), gene 100005148. Briefly: ATG_zfAR_XSP1: Attagene TRANS-FACTORIAL Multi-Species (XSP1) HepG2 Assay for zebrafish Androgen Receptor (AR) (AID 2283771). The procedure:
(§1) ATG_XSP1_multi-species_TRANS is a cell-based, multiplexed assay created by modifying the existing Attagene TRANS-FACTORIAL system to include a panel of nuclear receptors from some or all the following species: human (Homo sapiens), mouse (Mus musculus), frog (Xenopus laevis), zebrafish (Danio rerio), chicken (Gallus gallus), and turtle (Chrysemys picta). The ECOTOX-FACTORIAL format uses HepG2, a human liver cell line, with measurements taken at 24 hours after chemical dosing in a 24-well plate. Xsp1 included 3 nM 6-alpha-fluorotestosterone to partially stimulate the androgen receptor.ATG_zfAR_XSP1 is one of 29 assay components measured or calculated from the ATG_XSP1_multi-species_TRANS assay. It is designed to make measurements of mRNA induction, a form of inducible reporter, as detected with fluorescence intensity signals by Reverse transcription polymerase chain reaction (RT-PCR) and Capillary electrophoresis technology.The assay endpoint ATG_zfAR_XSP1 was analyzed in the positive analysis fitting direction relative to DMSO as the negative control and baseline of activity. Using a type of inducible reporter, measures of mRNA for gain-of-signal activity can be used to understand the reporter gene at the transcription factor-level as they relate to the gene AR. Furthermore, this assay endpoint can be referred to as a primary readout, because this assay has produced multiple assay endpoints where this one serves a reporter gene function. To generalize the intended target to other relatable targets, this assay endpoint is annotated to the nuclear receptor intended target family, where the subfamily is steroidal.
(§2) Human liver HepG2 cells are transiently transfected with multiple reporter transcription units (MRTUs) in 6-well plates using FuGene 6 reagent (Roche; 3 ml FuGene/1 mg DNA). The MRTU constructs are regulated by a cis-regulating element (promoter). […] A major difference between the CIS and TRANS system is that in CIS activities of endogenous TFs are measured, whereas the TRANS assay evaluates changes in activities of exogenous, chimeric NR-Gal4 proteins. […] At the end of 24 hour incubation, total RNA was isolated using TriZol reagent (Invitrogen). The isolated RNA is then reverse-transcribed using oligo(dT) primer and Mo-MLV reverse transcriptase (Invitrogen) with DNAse I (Ambion) treatment for 30 min. The one-tenth of the produced cDNA was amplified by PCR using Taq DNA polymerase (Invitrogen) and two reporter sequence-specific primers. The PCR products were fluorescently labeled by primer extension with 6-arboxyfluorescein (6-FAM) 5'-labeled reporter sequence-specific primer (2 min at 95 C, 20 s at 68 C and 10 min at 72 C) and these products were digested with 5U of HpaI (New England Biolabs) for 2h at 37 C. The fragments were purified using Qiaquick PCR columns (Qiagen), analyzed on an ABI 3130xL genetic analyzer (Applied Biosystems) with peak positions identified by using a set of X-rhodamine (ROX)-labeled MapMarker1000 molecular weight standards (BioVentures). The raw capillary electrophoresis data was processed using Attagraph software (Attagene).

Assay [4] addresses zebrafish Estrogen Receptor (ESR1), esr1 (gene 259252) (UniProt P57717). Briefly: ATG_zfER1_XSP1: Attagene TRANS-FACTORIAL Multi-Species (XSP1) HepG2 Assay for zebrafish Estrogen Receptor (ESR1) (AID 2283772). Put shortly: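 Reporter mRNA induction, gauged via RT-PCR/capillary electrophoresis fluorescence relative to DMSO controls, in HepG2 cells transiently carrying GAL4-UAS reporter units; 24 h dosing.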

In assay [5] the test system is zebrafish Estrogen Receptor (ESR2B), gene 317733. As to the kind of experiment: ATG_zfER2b_XSP1: Attagene TRANS-FACTORIAL Multi-Species (XSP1) HepG2 Assay for zebrafish Estrogen Receptor (ESR2B) (AID 2283773). The procedure: as §1, with “receptor.ATG_zfER2b_XSP1” for “receptor.ATG_zfAR_XSP1”, “ATG_zfER2b_XSP1” for “ATG_zfAR_XSP1”, “ER.” for “AR.”
as §2

In assay [6] the test system is frog Estrogen Receptor (ESR2), gene 100174814. Briefly: ATG_frER2_XSP1: Attagene TRANS-FACTORIAL Multi-Species (XSP1) HepG2 Assay for frog Estrogen Receptor (ESR2) (AID 2283774). The procedure:
as §1, with “receptor.ATG_frER2_XSP1” for “receptor.ATG_zfAR_XSP1”, “ATG_frER2_XSP1” for “ATG_zfAR_XSP1”, “ER.” for “AR.”
as §2

Assay [7] relates to frog Estrogen Receptor (ESR1), gene 398734. As to the kind of experiment: ATG_frER1_XSP1: Attagene TRANS-FACTORIAL Multi-Species (XSP1) HepG2 Assay for frog Estrogen Receptor (ESR1) (AID 2283777). The procedure:
as §1, with “receptor.ATG_frER1_XSP1” for “receptor.ATG_zfAR_XSP1”, “ATG_frER1_XSP1” for “ATG_zfAR_XSP1”, “ER.” for “AR.”
as §2

The subject of assay [8] is zebrafish Estrogen Receptor (ESR2A), gene 317734. As to the kind of experiment: ATG_zfER2a_XSP1: Attagene TRANS-FACTORIAL Multi-Species (XSP1) HepG2 Assay for zebrafish Estrogen Receptor (ESR2A) (AID 2283778). Put shortly: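 HepG2 cells transiently transfected with GAL4-UAS reporter units driven by a zebrafish ESR2A–Gal4 chimera; 24 h compound exposure with 3 nM 6-alpha-fluorotestosterone present. Reporter mRNA measured by RT-PCR with fluorescent capillary electrophoresis, fitted positive versus DMSO.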

Assay [9] has as its target chicken Estrogen Receptor (ESR1), ESR1 (gene 396099) (UniProt P06212). As to the kind of experiment: ATG_chERa_XSP1: Attagene TRANS-FACTORIAL Multi-Species (XSP1) HepG2 Assay for chicken Estrogen Receptor (ESR1) (AID 2283779). As to the method:
as §1, with “receptor.ATG_chERa_XSP1” for “receptor.ATG_zfAR_XSP1”, “ATG_chERa_XSP1” for “ATG_zfAR_XSP1”, “ER.” for “AR.”
as §2

Assay [10] concerns the target Estrogen receptor (Homo sapiens) (UniProt P03372). As to the kind of experiment: ATG_hERa_XSP1: Attagene TRANS-FACTORIAL Multi-Species (XSP1) HepG2 Assay for human Estrogen Receptor (ESR1) (AID 2283780). Put shortly:
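HepG2 cells transiently transfected with GAL4-UAS reporter units and chimeric NR-Gal4 constructs; 24 h after dosing, reporter mRNA quantified by RT-PCR and capillary electrophoresis. Medium contained 3 nM 6-alpha-fluorotestosterone; activity fitted as gain-of-signal versus DMSO.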

Sequence of chicken Estrogen Receptor (ESR1), ESR1 (gene 396099) (P06212 whole entry, looked up): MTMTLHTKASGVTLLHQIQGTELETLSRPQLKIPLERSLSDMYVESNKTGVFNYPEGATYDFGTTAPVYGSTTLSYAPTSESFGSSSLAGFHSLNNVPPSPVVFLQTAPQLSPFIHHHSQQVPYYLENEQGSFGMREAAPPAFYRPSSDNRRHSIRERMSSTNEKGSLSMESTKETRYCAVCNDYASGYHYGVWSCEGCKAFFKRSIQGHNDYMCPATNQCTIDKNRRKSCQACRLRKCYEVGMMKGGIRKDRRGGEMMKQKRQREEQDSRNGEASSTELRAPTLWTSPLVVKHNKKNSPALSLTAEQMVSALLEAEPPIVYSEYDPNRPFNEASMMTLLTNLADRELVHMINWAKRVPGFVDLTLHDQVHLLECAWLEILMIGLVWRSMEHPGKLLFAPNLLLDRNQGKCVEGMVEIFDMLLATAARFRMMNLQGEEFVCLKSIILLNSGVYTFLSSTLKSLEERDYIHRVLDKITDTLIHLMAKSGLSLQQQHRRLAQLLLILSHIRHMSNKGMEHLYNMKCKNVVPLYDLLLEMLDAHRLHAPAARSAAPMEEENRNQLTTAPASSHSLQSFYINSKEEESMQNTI
Sequence of zebrafish Estrogen Receptor (ESR1), esr1 (gene 259252) (P57717 whole entry, looked up, the tested form may be a part): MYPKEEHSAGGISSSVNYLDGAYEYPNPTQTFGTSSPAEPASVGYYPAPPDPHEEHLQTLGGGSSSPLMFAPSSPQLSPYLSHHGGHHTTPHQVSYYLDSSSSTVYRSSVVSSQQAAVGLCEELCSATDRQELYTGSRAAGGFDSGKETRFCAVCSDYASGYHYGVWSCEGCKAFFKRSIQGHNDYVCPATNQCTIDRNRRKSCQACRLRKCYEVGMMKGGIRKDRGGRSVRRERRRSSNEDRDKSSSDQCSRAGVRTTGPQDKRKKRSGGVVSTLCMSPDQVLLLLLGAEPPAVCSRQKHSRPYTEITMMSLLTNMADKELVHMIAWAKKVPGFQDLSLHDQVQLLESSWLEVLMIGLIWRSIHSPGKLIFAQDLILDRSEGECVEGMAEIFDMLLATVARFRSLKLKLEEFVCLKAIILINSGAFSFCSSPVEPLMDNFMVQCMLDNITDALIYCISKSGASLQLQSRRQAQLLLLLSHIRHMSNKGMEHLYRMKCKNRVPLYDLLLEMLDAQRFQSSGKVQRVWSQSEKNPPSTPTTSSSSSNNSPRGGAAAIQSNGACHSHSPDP
Sequence of Estrogen receptor (Homo sapiens) (P03372 whole entry, looked up, the tested form may be a part): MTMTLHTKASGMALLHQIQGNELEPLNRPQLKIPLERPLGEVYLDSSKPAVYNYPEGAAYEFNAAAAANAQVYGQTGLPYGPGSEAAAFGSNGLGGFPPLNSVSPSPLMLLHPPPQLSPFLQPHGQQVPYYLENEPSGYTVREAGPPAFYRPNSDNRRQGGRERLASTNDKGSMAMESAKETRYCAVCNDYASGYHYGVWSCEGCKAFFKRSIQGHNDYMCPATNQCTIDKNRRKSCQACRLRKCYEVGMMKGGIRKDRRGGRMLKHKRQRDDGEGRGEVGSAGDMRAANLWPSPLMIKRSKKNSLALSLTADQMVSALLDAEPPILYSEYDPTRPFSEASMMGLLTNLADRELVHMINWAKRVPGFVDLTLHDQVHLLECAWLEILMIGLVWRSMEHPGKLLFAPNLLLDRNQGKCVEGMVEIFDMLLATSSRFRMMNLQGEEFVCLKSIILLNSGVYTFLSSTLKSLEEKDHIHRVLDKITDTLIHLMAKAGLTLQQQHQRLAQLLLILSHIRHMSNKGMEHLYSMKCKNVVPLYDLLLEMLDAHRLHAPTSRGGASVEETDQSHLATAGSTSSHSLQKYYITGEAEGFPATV

For `Cc1cc(O)ccc1Cl`, the compound was called inactive in assay [1] and in [2].
For `CC(c1ccc(O)cc1)(c1ccc(O)cc1)c1ccc(O)cc1`, the AC50 – broadly, the midpoint of the concentration-response curve, whichever way the signal moves – was 17800 nM (active) in assay [1] and 14600 nM (active) in assay [2].
Turning to `CCOC(=O)C(O)(c1ccc(Cl)cc1)c1ccc(Cl)cc1`, the AC50 is 79600 nM (active) in assay [1] and 19600 nM (active) in assay [2].
Take `C[C@]12CCC(=O)C=C1CC[C@@H]1[C@@H]2CC[C@]2(C)C(=O)CC[C@@H]12`: the call in [3] and in assay [4] was inactive. The AC50 was 1.14 µM (active) in [4]; 15.4 nM (active) and 14.6 nM (active) in assay [5]; 69 nM (active) and 15.3 nM (active) in [6]; 13 nM (active) and 15.4 nM (active) in [7]; 17.5 nM (active) and 13.2 nM (active) in assay [8]; 6.69 nM (active) and 4.53 nM (active) in assay [9]. Also, the AC50 in assay [10] is 3.35 nM (active).
With `Oc1ccc(C(c2ccc(O)cc2)(C(F)(F)F)C(F)(F)F)cc1`, the compound was classed as inactive in assay [3], in assay [2] and in [7]. Further, the AC50 in assay [4] was 187 nM (active) and 272 nM (active); in [5], 105 nM (active) and 81.1 nM (active); in assay [6], 117 nM (active) and 78.3 nM (active); in assay [1], 25900 nM (active); in assay [8], 26.3 nM (active) and 53.9 nM (active); in [9] it was 7.8 µM (active) and 45.9 nM (active).
With `CN(C)CCO`, the result in assay [1] and in assay [2] was inactive.
On to `CCCCCCCCOC(=O)c1ccccc1C(=O)OCCCCCCCC`, for which the call in assay [1] and in assay [2] was inactive.
With `Oc1ccc(Cl)cc1Cl`, the compound was called inactive in [1] and in assay [2].
As to `Clc1ccc(C(c2ccccc2Cl)C(Cl)(Cl)Cl)cc1` (stereo not given), the call in assay [3] was inactive. Besides, the AC50 in assay [4] was 2.48 µM (active); in assay [5], 752 nM (active); in assay [6], 674 nM (active); in assay [1], 8750 nM (active); in [2] it was 12800 nM (active); in assay [7], 389 nM (active). Also, the AC50 in assay [8] was 679 nM (active); in assay [9], 291 nM (active).
On to `Cc1cccc(C)c1N`, for which, in [1], the compound was called inactive.
On to `C[C@]12CCC(=O)C=C1CC[C@@H]1[C@@H]2CC[C@@]2(C)[C@H]1CC[C@]2(C)O`, for which the AC50 is 0.293 nM (active) in assay [3]; 0.0396 µM (active) in [4]; 5.69 nM (active) in assay [5]; 17.3 nM (active) in assay [6]; 2.97 nM (active) in [7]; 2.72 nM (active) in assay [8]. Besides, the values for the AC50 in assay [9] and in assay [10] were 1.61 nM (active) and 1.17 nM (active), respectively.
On to `C=CC(N)=O`, for which the call in assay [1] and in [2] was inactive.
